# Experimental data taken from article PMC5540273 (PLoS ONE, 2017).
# Like-named read-outs stand apart in the source and are kept apart here.
# Assays:
# [1] = tested on: PKMYT1; settings: concentration: 1 μM, replicates: in singlicate; n = 1
# [2] = tested on: PKN1; settings: concentration: 1 μM, replicates: in singlicate; n = 1
# [3] = tested on: PKN2; settings: concentration: 1 μM, replicates: in singlicate; n = 1
# [4] = tested on: PLK1; settings: n = 1
# [5] = tested on: PLK2; settings: concentration: 1 μM, replicates: in singlicate; n = 1
# [6] = tested on: PLK3; settings: concentration: 1 μM, replicates: in singlicate; n = 1
# [7] = tested on: PLK4; settings: concentration: 1 μM, replicates: in singlicate; n = 1
# [8] = tested on: PRKCD; settings: concentration: 1 μM, replicates: in singlicate; n = 1
# [9] = tested on: PRKCE; settings: concentration: 1 μM, replicates: in singlicate; n = 1
# [10] = tested on: PRKCH; settings: concentration: 1 μM, replicates: in singlicate; n = 1
# [11] = tested on: PRKCI; settings: concentration: 1 μM, replicates: in singlicate; n = 1
# [12] = tested on: PRKCQ; settings: concentration: 1 μM, replicates: in singlicate; n = 1
# [13] = tested on: PRKD1; settings: concentration: 1 μM, replicates: in singlicate; n = 1
# [14] = tested on: PRKD2; settings: concentration: 1 μM, replicates: in singlicate; n = 1
# [15] = tested on: PRKD3; settings: concentration: 1 μM, replicates: in singlicate; n = 1
# [16] = tested on: PRKG1; settings: concentration: 1 μM, replicates: in singlicate; n = 1
# [17] = tested on: PRKG2; settings: concentration: 1 μM, replicates: in singlicate; n = 1
# [18] = tested on: T1, PRKR; settings: concentration: 1 μM, replicates: in singlicate; n = 1
# T1 construct: gene EIF2AK2
# [19] = tested on: PRKX; settings: concentration: 1 μM, replicates: in singlicate; n = 1
# [20] = tested on: PRP4; settings: concentration: 1 μM, replicates: in singlicate; n = 1
# [21] = concentration: 1 μM, replicates: in singlicate
# 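Note: KINOMEscan kinase panel screen.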
smiles,measurement,setting,value
Cc1ccc(NC(=O)c2ccnc(N3CCN(C)CC3)c2)cc1-c1ccc(C(=O)NCC2CC2)cc1 [GW775604],%Inh,[1],9%
same,%Inh,[2],0%
same,%Inh,[3],0%
same,%Inh,[4]; [21],6%
same,%Inh,[5],7%
same,%Inh,[6],5%
same,%Inh,[7],0%
same,%Inh,[8],0%
same,%Inh,[9],0%
same,%Inh,[10],0%
same,%Inh,[11],0%
same,%Inh,[12],0%
same,%Inh,[13],0%
same,%Inh,[14],2%
same,%Inh,[15],0%
same,%Inh,[16],0%
same,%Inh,[17],0%
same,%Inh,[18],0%
same,%Inh,[19],0%
same,%Inh,[20],0%
COc1cc2ncn(-c3cc(OCc4sccc4Cl)c(C(N)=O)s3)c2cc1OC [GSK448459],%Inh,[1],0%
same,%Inh,[2],0%
same,%Inh,[3],0%
same,%Inh,[4]; 1 µM,100%
same,%Inh,[5],99.5%
same,%Inh,[6],99.5%
same,%Inh,[7],4%
same,%Inh,[8],0%
same,%Inh,[9],0%
same,%Inh,[10],0%
same,%Inh,[11],10%
same,%Inh,[12],0%
same,%Inh,[13],0%
same,%Inh,[14],0%
same,%Inh,[15],0%
same,%Inh,[16],14%
same,%Inh,[17],13%
same,%Inh,[18],0%
same,%Inh,[19],0%
same,%Inh,[20],26%
COc1ccc(S(=O)(=O)NC2CCN(c3cc(C)nc(Nc4cccc(C#N)c4)n3)CC2)cc1.O=C(O)C(F)(F)F [GSK1653539],%Inh,[1],0%
same,%Inh,[2],0%
same,%Inh,[3],0%
same,%Inh,[4]; [21],0%
same,%Inh,[5],0%
same,%Inh,[6],0%
same,%Inh,[7],0%
same,%Inh,[8],0%
same,%Inh,[9],0%
same,%Inh,[10],11%
same,%Inh,[11],3%
same,%Inh,[12],0%
same,%Inh,[13],60%
same,%Inh,[14],19%
same,%Inh,[15],48%
same,%Inh,[16],0%
same,%Inh,[17],0%
same,%Inh,[18],1%
same,%Inh,[19],0%
same,%Inh,[20],3%
Cc1cn2c(=O)cc(N3CCOCC3)nc2n1Cc1cccc(Cl)c1Cl [GSK2334006],%Inh,[1],12%
same,%Inh,[2],33%
same,%Inh,[3],0%
same,%Inh,[4]; [21],24%
same,%Inh,[5],0%
same,%Inh,[6],0%
same,%Inh,[7],0%
same,%Inh,[8],0%
same,%Inh,[9],13%
same,%Inh,[10],28%
same,%Inh,[11],31%
same,%Inh,[12],28%
same,%Inh,[13],0%
same,%Inh,[14],10%
same,%Inh,[15],18%
same,%Inh,[16],0%
same,%Inh,[17],0%
same,%Inh,[18],0%
same,%Inh,[19],24%
same,%Inh,[20],0%
COc1ccc(Nc2nccc(N3CCC(NC(=O)Nc4cccc(C(C)=O)c4)C3)n2)cc1 (centres unmarked) [GSK1379731],%Inh,[1],0%
same,%Inh,[2],3%
same,%Inh,[3],0%
same,%Inh,[4]; [21],7%
same,%Inh,[5],0%
same,%Inh,[6],0%
same,%Inh,[7],0%
same,%Inh,[8],0%
same,%Inh,[9],0%
same,%Inh,[10],0%
same,%Inh,[11],18%
same,%Inh,[12],18%
same,%Inh,[13],0%
same,%Inh,[14],11%
same,%Inh,[15],7%
same,%Inh,[16],0%
same,%Inh,[17],0%
same,%Inh,[18],0%
same,%Inh,[19],24%
same,%Inh,[20],0%
Cc1c(Cn2c(C)nn3c(=O)cc(N4CCOC(C)C4)nc23)cccc1C(F)(F)F (centres unmarked) [GSK2344444],%Inh,[1],0%
same,%Inh,[2],0%
same,%Inh,[3],0%
same,%Inh,[4]; [21],0%
same,%Inh,[5],0%
same,%Inh,[6],0%
same,%Inh,[7],0%
same,%Inh,[8],0%
same,%Inh,[9],0%
same,%Inh,[10],0%
same,%Inh,[11],0%
same,%Inh,[12],0%
same,%Inh,[13],0%
same,%Inh,[14],0%
same,%Inh,[15],22%
same,%Inh,[16],14%
same,%Inh,[17],0%
same,%Inh,[18],0%
same,%Inh,[19],3%
same,%Inh,[20],0%
NS(=O)(=O)c1cccc(-c2ccc3nccc(-c4cccc(S(N)(=O)=O)c4)c3c2)c1 [GW867253],%Inh,[1],3%
same,%Inh,[2],0%
same,%Inh,[3],11%
same,%Inh,[4]; [21],24%
same,%Inh,[5],19%
same,%Inh,[6],30%
same,%Inh,[7],14%
same,%Inh,[8],23%
same,%Inh,[9],18%
same,%Inh,[10],0%
same,%Inh,[11],0%
same,%Inh,[12],0%
same,%Inh,[13],0%
same,%Inh,[14],0%
same,%Inh,[15],0%
same,%Inh,[16],28%
same,%Inh,[17],0%
same,%Inh,[18],4%
same,%Inh,[19],0%
same,%Inh,[20],0%
